FMDV antiviral: High Throughput Screening for Foot and Mouth Disease Virus Antivirals; FMDV antiviral cell-based qHTS; Potency, µM (top dose mostly 57.9 µM), actives largely listed as inhibitors; 410,000 compounds, 1.2% hits; calls by dose curve; tested in HEK293T cells; further: read-out not given here; nearly all actives have a fitted effect of over 45% in size
CHX counter: Cycloheximide Counterscreen for Small Molecule Inhibitors of Shiga Toxin. AID 2314, 2010. max response, %. cell reporter, cycloheximide protein synthesis inhibition counterscreen. 300,000 compounds, 12% hits; in the data active means max response mostly above about 13%, no sharp cut-off; inactive means mostly below about 14%; further: read at 38.3 µM for the half of the compounds with a filed dose
Shiga toxin inh: A qHTS for Small Molecule Inhibitors of Shiga Toxin; AID 2315, 2010; Vero cells, Shiga toxin protein synthesis inhibition reporter; inhibition, % at 38.7 µM; 290,000 compounds, 9.2% hits; in the data active means inhibition mostly above about 28%, no sharp cut-off; inactive means mostly below about 43%
LASV entry inh: qHTS for Inhibitors of binding or entry into cells for Lassa Virus | Lassa virus pseudotype entry inhibition, cell reporter | Potency, µM (highest dose often 37.9 µM), most hits filed as inhibitors | 300,000 compounds, 1.2% hits; calls by dose curve; tested in HEK293 cells; further: nearly all actives have a fitted effect of over 50% in size
Marburg entry inh: qHTS for inhibitors of binding or entry into cells for Marburg Virus; Potency, µM (highest dose often 37.8 µM), usual class: inhibitors; Marburg virus pseudotyped entry inhibition, cell reporter; 300,000 compounds, 1.8% hits; AID 540276, 2011; calls by dose curve; tested in HEK293 cells
HCV inh: qHTS Assay for Inhibitors of Hepatitis C Virus (HCV); 340,000 compounds, 3.4% hits; AID 651820, 2012; Huh7.5.1 HCVcc-Cre infection, luciferase reporter, 44 h; Potency, µM (series often up to 41.8 µM), hits mostly inhibitors; active means well fitted inhibition curve with a large enough effect; inconclusive means small, poorly fitted or top-dose-only effect, or another doubt; inactive means no such curve, though single readings can be large or run the other way
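After 44 h co-culture of compound, cells and HCVcc-Cre (~0.5 moi), substrate is added for 15 min at room temperature and luciferase measured over 15 sec. Cells were seeded at 1,000/well and pre-cultured 4 h.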
Large screens that a line does not name were inactive. This is a sample that favours compounds with a hit; in the whole collection about 13% have one here.

O=C(Nc1ccc(Cl)cc1)c1ccc2nsnc2c1	CHX counter 35.2, Shiga toxin inh 96.8, LASV entry inh inconclusive, Marburg entry inh inconclusive
CCOC(=O)c1ccc(NC(=O)c2nc[nH]c2C(=O)N[C@@H](C)CO)cc1	none (no result: CHX counter, Shiga toxin inh, LASV entry inh, Marburg entry inh, HCV inh)
CN(CCC#N)C(=O)COC(=O)c1c2c(nc3ccccc13)/C(=C/c1ccco1)CC2	CHX counter 38, HCV inh inconclusive
CCn1c(C)nc2cc(-c3nc4n(n3)Cc3ccccc3-4)ccc21	FMDV antiviral 0.794µM, LASV entry inh inconclusive, Marburg entry inh inconclusive
Cc1cc2cc(CN(Cc3cccs3)C(=S)NCC3CCCO3)c(=O)[nH]c2cc1C (stereo unspecified)	LASV entry inh inconclusive, Marburg entry inh inconclusive, HCV inh inconclusive
COC(=O)c1[nH]c2ccc(F)cc2c1NC(=O)CCN1CCN(Cc2ccc3c(c2)OCO3)CC1	FMDV antiviral inconclusive, HCV inh inconclusive
O=C(c1ccc2nc3ccccc3c(=O)n2c1)N1CCN(Cc2ccc3c(c2)OCO3)CC1	FMDV antiviral inconclusive, HCV inh inconclusive
Nc1nc(N)nc(C2C=CCCC2)n1 (stereo unspecified)	none (no result: CHX counter, Shiga toxin inh)
CCOC(=O)Cc1csc(NC(=O)Cc2ccccc2[N+](=O)[O-])n1	CHX counter 17.7
O=C(NC(=S)NCc1ccccc1)c1ccc(Br)o1	none (no result: FMDV antiviral, LASV entry inh, Marburg entry inh, HCV inh)
CN(C)c1nnnn1-c1ccc(Oc2ccccc2)cc1	Marburg entry inh inconclusive, HCV inh inconclusive
CCN1C(=O)C(CC(=O)Nc2ccc(OC)cc2)N(CCCN2CCN(c3ccc(OC)cc3)CC2)C1=S (stereo unspecified)	LASV entry inh inconclusive, Marburg entry inh inconclusive, HCV inh 11µM
O=S(=O)(c1ccccc1)N(Cc1ccccc1)c1ccccn1	Marburg entry inh inconclusive
COc1cc(OC)c(NC(=O)c2ccc(-n3cnc4cccnc43)cc2)cc1Cl	LASV entry inh inconclusive (no result: CHX counter, Shiga toxin inh, Marburg entry inh, HCV inh)
c1ccc(C2=NN(c3ccccc3)CC2)cc1	CHX counter 61, Shiga toxin inh 114 (no result: LASV entry inh, Marburg entry inh)
CNC(=O)c1ccccc1NC(=O)c1c(O)c2c([nH]c1=O)CCCC2	LASV entry inh inconclusive
Cc1ccc(N(CCCCN2C(=O)c3ccccc3C2=O)C(=O)c2ccc(Cl)s2)cc1	LASV entry inh inconclusive, HCV inh inconclusive
CC(=O)N1N=C(c2ccc(C)cc2)OC1c1ccc(C)cc1 (stereo unspecified)	CHX counter 22.2
C/C(N)=C(/C#N)C(=O)COC(=O)CCSc1ccccc1Cl	none
CC(C)CNC(=O)Nc1ccc(F)c(Cl)c1	CHX counter 26.1
CC(C)OC(=O)c1c(N)sc2c1CCCC2	none (no result: CHX counter, Shiga toxin inh)
CCCCNC(=O)C(NC(=O)c1cnccn1)C(=O)c1ccccc1 (stereo unspecified)	none (no result: CHX counter, Shiga toxin inh, LASV entry inh, Marburg entry inh, HCV inh)
Oc1ccc(-c2nc(-c3ccccc3)c(-c3ccc(Br)cc3)[nH]2)cc1	none (no result: CHX counter, Shiga toxin inh, HCV inh)
COc1ccc2nc(/C=N/NC(=O)CCNC(=O)OC(C)(C)C)ccc2c1	CHX counter 35.3, Shiga toxin inh 62.1
CCCCn1cnc2c(cnn2-c2ccc(F)cc2)c1=O	CHX counter 27, Shiga toxin inh 120, Marburg entry inh inconclusive, HCV inh inconclusive
Nc1ccc(S(=O)(=O)N2CCc3ccccc32)cc1	Marburg entry inh inconclusive
O=C(Nc1cc(S(=O)(=O)N2CCOCC2)ccc1Oc1ccc(F)cc1)C1=COCCO1	none (no result: CHX counter, Shiga toxin inh)
CCCCCCCCNc1ncnc2[nH]ncc12	Marburg entry inh inconclusive, HCV inh 11µM (no result: CHX counter, Shiga toxin inh)
CCCC(=O)Nc1cccc(-c2nc3ccccc3o2)c1	CHX counter 26, HCV inh inconclusive
C[C@@H]1C[C@@H]2OC(=O)[C@]3(C)[C@H]2[C@@H](OC3(C)O)[C@]2(C)C(=O)C=C[C@H]12 (stereo partly specified)	CHX counter 31, Shiga toxin inh 26 (no result: LASV entry inh, Marburg entry inh)
CCOc1ccc(N(CC(=O)NCC2CCCO2)C(=O)CCC(=O)Nc2nccs2)cc1 (stereo unspecified)	LASV entry inh inconclusive, HCV inh 22.4µM
CC(C)(C)OC(=O)NCCCCCNC(=O)c1nc[nH]c1C(=O)NCCCCCNC(=O)OC(C)(C)C	FMDV antiviral 13µM, HCV inh 10µM (no result: CHX counter, Shiga toxin inh, LASV entry inh, Marburg entry inh)
O=C(NNC(=S)NCc1ccc(Cl)cc1)c1ccc(Br)o1	none
O=C(CN1CCCC1)Nc1ccc(OC(F)(F)F)cc1	CHX counter 20 (no result: Shiga toxin inh)
CCOC(=O)Nc1ccc2c(c1)OCO2	CHX counter 45, HCV inh inconclusive
O=c1[nH]c(=O)n(-c2ccccc2)c2c1C(C(F)(F)F)(C(F)(F)F)N=C(CCC1CCCCC1)N2	FMDV antiviral 25µM, LASV entry inh 11µM, Marburg entry inh inconclusive, HCV inh inconclusive
O=C(CN(CCc1ccccc1)C(=O)c1csnn1)NC1CCCC1	none (no result: LASV entry inh, Marburg entry inh)
O=C(Nc1ccc(NC(=O)c2cccs2)cc1)c1ccc(Br)o1	none
C/C(=N\NC(=O)c1ccc(C)cc1C)c1ccc(-n2ccnc2)cc1	CHX counter 26.6, LASV entry inh inconclusive
Cn1nnnc1SCc1ccc(F)cc1	none
Nc1nnc(N2CCCCCC2)s1	none
COc1cccc(C2/C(=C(/O)c3ccc4c(c3)OCO4)C(=O)C(=O)N2CCN2CCOCC2)c1 (stereo unspecified)	CHX counter 9.6 (no result: LASV entry inh, Marburg entry inh)
COc1ccc([N+](=O)[O-])cc1-n1cnnn1	LASV entry inh inconclusive
C/C(=N\NC(=O)c1ccccc1)c1ccccc1F	CHX counter 25.6, Shiga toxin inh 86.6, Marburg entry inh inconclusive
CC1CCc2c(sc3nc(C4CC4)nc(N4CCN(C(=O)c5ccco5)CC4)c23)C1 (stereo unspecified)	FMDV antiviral 25µM, LASV entry inh inconclusive, Marburg entry inh inconclusive, HCV inh 4.5µM (no result: CHX counter, Shiga toxin inh)
Cc1[nH]c2ccccc2c1C(=O)CSc1ccccn1	CHX counter 40, Marburg entry inh inconclusive, HCV inh inconclusive
O=C(NC(=S)Nc1ccccc1C(=O)O)c1ccc2ccccc2c1	CHX counter 15, Marburg entry inh inconclusive
Cc1ccccc1OCC(=O)NCC(=O)N/N=C/C=C/c1ccccc1	none (no result: FMDV antiviral, LASV entry inh, HCV inh)
O=C(Nc1ccc(-c2nc3cc(NC(=O)c4cccs4)ccc3o2)cc1)c1cccs1	LASV entry inh 15µM, Marburg entry inh 8.2µM, HCV inh 11µM
COc1cccc(C2CC3(CC(C)(C)NC(=S)N3)Oc3cc(O)ccc32)c1 (stereo unspecified)	LASV entry inh inconclusive, HCV inh inconclusive
Cc1cccc(NC(=O)CSc2nnc(NC(=O)c3ccco3)s2)c1	Shiga toxin inh 43
CC(=O)c1sc(N)c(C(=O)OC(C)C)c1C	CHX counter 19, LASV entry inh inconclusive, HCV inh 14µM

Screening data deposited in PubChem by National Center for Advancing Translational Sciences (NCATS).
